Screening data: PubChem BioAssay, National Center for Advancing Translational Sciences (NCATS)
HT1080NT lethal = kills 2HG-producing HT-1080-NT fibrosarcoma cells; HT-1080-NT fibrosarcoma viability, CellTiter-Glo ATP luminescence, 48 h; Potency, µM (series often up to 46.1 µM), inactives show at the highest dose activity, negative = less viability, usual class: cytotoxic; 1.6% of 360,000 active;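 also: NT is the 2HG producing partner of a matched IDH1 knockdown line; potency is read from the fitted curve at half-maximal effect; 0% = DMSO-treated cells and -100% = media-only wells without cells; nearly all actives have a fitted effect of over 55% in size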
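HT-1080-NT fibrosarcoma cells (2HG-overproducing), 750 cells/well in RPMI with 5% FBS, dosed after 2 h and incubated 48 h at 37C. CellTiter-Glo luminescence normalized to DMSO and no-cell wells; concentration-response curves fitted and classed.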
uPA generation = blocks generation of uPA at the cell surface; cell surface uPA generation assay, qHTS; Potency, µM (titrated, usually from 38.3 µM), inactives show at the top dose activity change, negative = inhibition, actives largely listed as inhibitors; 0.31% of 330,000 active; active = well fitted inhibition curve with a large enough effect; inconclusive = small, poorly fitted or top-dose-only effect; inactive = no such curve, though single readings can be large or run the other way; tested in mouse RAW 264.7 cells; also: potency is read from the fitted curve at half-maximal effect; nearly all actives have a fitted effect of over 55% in size
DT40 TDP1 no CPT = qHTS for Inhibitors of human tyrosyl-DNA phosphodiesterase 1 (TDP1): qHTS in cells in absence of CPT; Potency, µM (highest dose often 46.2 µM), for the others: at the highest dose activity change, negative = growth inhibition, actives largely listed as inhibitors; DT40 Tdp1-/- hTDP1 cells, no CPT, ATP luminescence, 48 h; 15% of 420,000 active; AID 686978, 2013; also: potency is read from the fitted curve at half-maximal effect; nearly all actives have a fitted effect of over 55% in size
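Seeded 400 DT40-hTDP1 cells/well (vehicle DMSO, no 20 nM CPT); pinned compounds; ≥48 hr at 37 °C; CellTiter-Glo luminescence as viability measure.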
HT1080 IDH1KD tx = toxicity to HT-1080 IDH1 knockdown cells (counter line) | HT-1080 IDH1 knockdown viability, ATP luminescence, 48 h | Potency, µM (series often up to 46.1 µM), for inactives: top-dose activity, negative = toxicity, usual class: cytotoxic | 2% of 360,000 active;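 also: potency is read from the fitted curve at half-maximal effect; 0% = DMSO wells and -100% = cell-free medium wells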
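Cytotoxicity counter-line: IDH1KD HT-1080, 48 h, CellTiter-Glo. Curves classed by r2, magnitude and activity.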
TDP1 cell CPT = growth inhibition of DT40 Tdp1-/-;hTDP1 cells with camptothecin (screen for TDP1 inhibitors) | chicken DT40 Tdp1-/-;hTDP1 cells + 20 nM CPT, ATP luminescence, 48 h | Potency, µM (titrated, usually from 46.2 µM), for the others: at the top dose activity change, negative = growth inhibition, usual class: inhibitors | 12% of 420,000 active; also: potency is read from the fitted curve at half-maximal effect; nearly all actives have a fitted effect of over 55% in size
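Cell growth measured by CellTiter-Glo luminescence after a minimum 48 h, 37 C compound exposure with 20 nM CPT in Tdp1-knockout DT40 cells stably expressing hTDP1, seeded 400/well; qHTS titration format.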
IL-1B inflam inh = inflammasome signaling inhibition, IL-1 beta readout | AID 743279 | 4.7% of 360,000 active | activity change, % at 57.5 µM | THP-1 LPS/ATP IL-1B secretion, AlphaLISA, 16 h; hits give low values; in the data active = activity change below about -50%; inconclusive = mostly about -30% to -49%
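Secreted IL-1B measured by AlphaLISA bead assay after 16 h compound exposure of THP-1 cells; compounds (final up to 57.5 uM) added 1 h before LPS (250 ng/mL) and ATP (1.25 mM) stimulation; lower signal means less secretion.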
* = called active by the depositor; u = inconclusive; x = no result given; [ ] = remark or other dose. A selection: hits, their analogues and other compounds. The true share with any hit is near 19%. Unless noted, calls follow the shape of the dose curve; as a rule, active = well fitted curve in the direction sought with a large enough effect; inconclusive = small, poorly fitted or top-dose-only effect, or another doubt; inactive = no such curve, though single readings can be large; an effect the other way counts as inactive or inconclusive. Unless noted, % is scaled to controls: 0 for no effect and ±100 for the full control effect.

SMILES	HT1080NT lethal	uPA generation	DT40 TDP1 no CPT	HT1080 IDH1KD tx	TDP1 cell CPT	IL-1B inflam inh
C=CCn1c(SCc2csc(-c3ccc(C)cc3)n2)nnc1-c1ccccc1OC	-19.7%	-7.6%	18.4µM*	u	11.6µM*	u
O=C(O)c1ccc(-n2c(/C=C/c3ccccc3)nc3ccccc3c2=O)cc1	-1.3%	6.4%	-3.4%	3.2%	u	11.2
COc1ccc(C=O)cc1COc1ccc([N+](=O)[O-])c(C)c1	u	4.9%	20.6µM*	u	16.4µM*	14.6
Cc1ccccc1NC(=O)c1c(-c2ccccc2)noc1C	1.3%	7.6%	9.2µM*	3.9%	11.6µM*	24.6
COc1cc2cc(C(=O)NC(C)c3cccc4ccccc34)c(N)nc2cc1OC (stereo not drawn)	25.9µM*	x	16.4µM*	18.4µM*	25.9µM*	u
Cn1c(=O)n(C)c2cc(/C=C3/SC(=O)N(CC(=O)N4CCOCC4)C3=O)ccc21	13.2%	-11.1%	-13.3%	7.5%	2.8%	6.7
Cc1cc(C)c(S(=O)(=O)NCCc2cc3c(C)ccc(C)c3[nH]c2=O)c(C)c1	x	x	3.66µM*	x	7.31µM*	x
CCOc1ccc(/C=C/c2nc(C#N)c(NC(C)c3ccccc3)o2)cc1 (stereo not drawn)	x	x	11.6µM*	x	13µM*	x
O=C(O)C1CCc2nc(NCc3ccccc3)nc(NCc3ccccc3)c2C1 (stereo not drawn)	-13.4%	6.9%	-10.5%	-12.6%	-20.0%	-2.8
O=C(C1CCC1)N1CCc2cc(S(=O)(=O)NCCN3CCN(c4ccccc4F)CC3)ccc21	-4.0%	-13.2%	23.1µM*	-20.8%	u	-2.8
C=CCc1c(C)nc(-c2ccccc2)nc1N/N=C/c1ccccc1	-1.4%	-7.6%	u	-0.5%	u	-14.3
COc1ccc(/C=C2\SC(N3CCCCC3)=NC2=O)cc1	-0.9%	-22.3%	u	-14.7%	11.6µM*	-1.0
O=C(Nc1cccnc1)c1ccc(Oc2ccccc2)cc1	u	-1.6%	u	25.9µM*	23.1µM*	-15.0
O=[N+]([O-])c1cc(/C=N/O)ccc1Oc1cccc(Cl)c1	-2.5%	-7.5%	-9.2%	-2.2%	1.1%	-14.9
O=C(NC(=S)N1CCCCC1)c1cccnc1	13.9%	-4.2%	2.9%	14.3%	-2.8%	25.2
O=[N+]([O-])c1ccc(N2CCN(Cc3ccc4c(c3)OCO4)CC2)nc1	u	-0.9%	u	u	u	-22.8
COC(=O)c1cc(NC(=O)c2cc(C(C)(C)C)nn2Cc2ccc(F)cc2)ccc1N1CCOCC1	-13.9%	u	18.4µM*	-7.0%	u	u
O=C(c1cc(-c2ccccc2)on1)N1CCOc2ccc(CN3CCOCC3)cc2C1	x	x	u	x	14.5%[9.04 µM]	x
NC1=NC(c2ccc(Cl)cc2)C(C(=O)c2ccccc2)N1 (stereo not drawn)	18.4µM*	u	11.6µM*	14.6µM*	u	100.1
CCCCNC(=O)c1sc2nc(C)cc(COC)c2c1-n1cccc1	11.0%	7.4%	25.9µM*	-5.4%	16.4µM*	0.0
COCCNC(=O)C1CCCN(C(=O)c2cccnc2Oc2ccccc2)CC1 (stereo not drawn)	27.2%	x	4.3%	6.4%	-2.2%	-8.6
CC(C)c1ccc(NC(=O)c2csnn2)cc1	2.1%	x	-4.7%	5.2%	-25.6%	-8.0
COCCNC(=O)c1cc2n(n1)CCCN(Cc1ccc(C)cc1)C2=O	x	x	-3.7%	x	-15.6%	x
COc1ccccc1Cc1c(C(C)(C)C)nc2c3ccccc3ccn12	u	x	2.59µM*	13µM*	3.26µM*	u
CCCOc1ccccc1NC(=O)c1c(-c2ccccc2)noc1C	0.0%	u	8.2µM*	-10.6%	u	29.8
SMILES	HT1080NT lethal	uPA generation	DT40 TDP1 no CPT	HT1080 IDH1KD tx	TDP1 cell CPT	IL-1B inflam inh
S=c1[nH]cnc2sc(Nc3ccccc3)nc12	-8.0%	-6.0%	14.6µM*	-10.2%	14.6µM*	-6.2
Cc1ccc(NC(=O)Cn2c(=O)n(CCCCC(=O)NCc3ccccc3Cl)c(=O)c3ccccc32)cc1	x	x	23.1µM*	x	u	x
O=[N+]([O-])c1ccccc1CN1CCN(c2ncccn2)CC1	-3.8%	0.4%	u	0.8%	-10.6%	35.5
CCN(CC)C(=O)[C@H]1CC(CC(=O)NCCN2CCOCC2)C(=O)N2CCc3c([nH]c4ccccc34)[C@]12C (stereo partly drawn)	4.7%	12.3%	-5.5%	3.8%	-4.0%	-2.7
O=C(CC1NCCNC1=O)Nc1ccc([N+](=O)[O-])cc1 (stereo not drawn)	0.7%	4.0%	2.8%	0.0%	23.4%	-1.8
COC(=O)[C@@]12CCCCN1[C@H](c1ccc(-c3ccc(OC)cc3)cc1)[C@@H]1C(=O)N(C)C(=O)[C@@H]12	0.3%	-2.6%	20.6µM*	-1.1%	20.6µM*	-12.3
CCc1cccc2c(C(=O)CN3C(=O)NC(C)(c4cccc5ccccc45)C3=O)c[nH]c12 (stereo not drawn)	u	-12.8%	u	14.6µM*	u	27.9
COc1cc2c(cc1OC)CN(C(=O)c1cccs1)CC2	15.9%	-3.1%	u	26.9%	-10.3%	u
c1ccc2c(c1)Nc1ccncc1S2	-28.1%	-2.3%	u	-19.3%	-18.8%	-94.1*
O=c1cc(CN(Cc2ccccc2)Cc2ccccc2)c2c(ccc3ccccc32)o1	7.4%	x	u	4.7%	29.1µM*	41.9
Cc1cc(C(=O)CSc2nnc(Nc3ccccc3)s2)c(C)n1CC1CCCO1 (stereo not drawn)	0.3%	6.1%	u	-5.5%	11.6µM*	u
Cn1nnc2cc(NC(=O)Nc3cccc(C(F)(F)F)c3)ccc21	14.1%	-6.1%	10.3%	25.0%	-6.4%	u
COc1ccccc1-c1nc(S(=O)(=O)c2ccc(Cl)cc2)c(N(C)C)o1	0.0%	5.4%	2.4%	-11.3%	-6.3%	24.0
NC(=O)CSc1nnc(-c2cccs2)n1Cc1ccco1	5.8%	12.7%	5.1%	7.5%	12.1%	3.3
COc1ccc(NC(=O)c2nnn(CC(=O)Nc3ccc4c(c3)OCO4)c2N)c(OC)c1	-22.5%	-4.1%	1.2%	u	-34.7%	-8.1
Cc1cc2oc(=O)cc(COC(=O)c3n[nH]c4ccccc34)c2cc1C	3.7%	1.5%	u	0.4%	u	-22.1
COc1ccc(-n2nc(C(=O)NCC(=O)N3CCN(Cc4ccccc4)CC3)c3ccccc3c2=O)cc1	4.3%	-3.4%	u	2.3%	23.1µM*	u
